From ChEMBL document CHEMBL4513216, “Probing the Open Global Health Chemical Diversity Library for Multistage-Active Starting Points for Next-Generation Antimalarials” (ACS Infect Dis, 2020)
The campaign covered roughly 68,000 compounds. About 2,700 (4%) showed an effect of 50% or more. The sample holds strong results, similar compounds and a random draw of the others, so the mix is not that of the screen.

tested on: Plasmodium berghei; experiment: Screen against P. berghei liver stage (PbLuc), transformed with Luciferase, at 2uM; assay type: functional, HepG2; conditions: tested at 2 uM

Row | SMILES | INHIBITION [%]
1 | Cc1ccc(NC(=O)NCCCn2nc3ccccn3c2=O)cc1 | -17.83
2 | COCCN1C[C@@H]2[C@@H](OC)CCN(Cc3ccsc3)[C@@H]2C1 | 20.91
3 | CCC(O)CN1CCN(C(=O)c2sccc2C2CC2)CC1 (configuration not stated) | 34.97
4 | CCS(=O)(=O)N1CCc2ccc(NC(=O)Nc3cccc(F)c3)cc21 | 78.93
5 | O=C(CCNC(=O)C1CCCC1)NCc1ccccc1Cn1cncn1 | -14.17
6 | CCOc1cc(C(=O)NS(=O)(=O)c2cccc(C#N)c2)ccc1OC | 64.16
7 | O=C(NCC1CC1)C1CN(C(=O)c2cccnc2)CC12CCOCC2 (configuration not stated) | -1.37
8 | Cc1ccccc1CC(=O)N[C@@H]1CCC[C@@H](N2CCNC(=O)C2)[C@@H]1O | 29.06
9 | Cc1cc(C(F)(F)F)n2nc(C3CCCN3C3CCSCC3)cc2n1 (configuration not stated) | 36
10 | CN(Cc1nccn1CC(F)(F)F)C(=O)c1cccc(N(C)C)c1 | 27.53
11 | Cc1nnc2n1CCN(C(=O)C(C)Oc1ccc(C#N)cc1)C2 (configuration not stated) | 35.56
12 | COCC(=O)N1CC(=O)c2sc(Nc3ccc(F)cc3F)nc2C1 | -0.83
13 | Cc1cccc(OCCNC(=O)C(C)S(=O)(=O)c2ccccn2)c1 (configuration not stated) | -27.59
14 | O=C(c1ccc2[nH]nnc2c1)N1CCC(Nc2cccnn2)CC1 | -23.42
15 | CC(C)C(=O)N1CCC12CCCN(C(=O)c1ccnnc1)C2 (configuration not stated) | -40.36
16 | CCCC(=O)N1CCC(C(=O)NCCN2CCC(C)CC2)CC1 | 20.43
17 | N#Cc1c(Cl)nsc1N1CCN(CC2CC2)CC1 | 20.88
18 | CC(C)S(=O)(=O)N1CCCC(c2cccc(C(=O)O)c2)C1 (configuration not stated) | 49.88
19 | Nc1ncc(CN2C[C@H](C3CC3)[C@@H](N)C2)cn1 | 64.38
20 | CN(C)C(=O)COCc1cncc2c1CCN(Cc1cnn(C)c1)C2 | 14.91
21 | Cc1ccccc1OCCCC(=O)N1CCCC(n2cncn2)C1 (configuration not stated) | 39.54
22 | O=C(CCCc1nnc(-c2ccccc2)o1)N1CCN(CCO)CC1 | 36.65
23 | Cc1cccc(CN2Cc3[nH]nc(COCC4CC4)c3C2)n1 | -4.06

Row | SMILES | INHIBITION [%]
24 | CC(C)C(=O)N1CC[C@H]2N(C)CC[C@@]2(C(=O)Nc2ccccc2)CC1 | 17.69
25 | CNc1cc(C2CCCNC2)nc(C)n1 (configuration not stated) | -23.54
26 | CC(C)Cc1nc(CN2CCOC(Cn3cncn3)C2)no1 (configuration not stated) | 40.17
27 | CN(C)C(=O)c1ccn(-c2ccc3ccccn23)n1 | 6.35
28 | CN1CC(=O)N(c2ccccc2)CC12CCN(CCO)C2 (configuration not stated) | 65.73
29 | CN(C)C(C(=O)N1CC(c2ccccn2)C1)c1cccc(F)c1 (configuration not stated) | 12.35
30 | CC(C)NC(=O)CC1[C@H]2CN(C(=O)Cc3ccccn3)C[C@@H]12 (some centres not stated) | 33.39
31 | O=S1(=O)C[C@@H]2[C@H](C1)N(Cc1ccc3ccccc3c1)CCN2CC1CC1 | 20.91
32 | Nc1nnc(SCC(=O)c2cc3c(cc2Cl)NC(=O)C3)s1 | 9.42
33 | COc1cccc(CC(=O)N2CCc3ncnc(NCCO)c3CC2)c1 | 52.98
34 | CC(=O)N1CC(Cc2nccc3ccn(C)c23)C1 | 20.08
35 | Cc1nn(CC(=O)N(C)Cc2nncn2C(C)C)c(=O)c2ccccc12 | -0.47
36 | Cc1cccc2cc(CO)c(N3Cc4cnc(C(C)(C)C)nc4C3)nc12 | 30.89
37 | CCc1noc(C)c1-c1nc(Cc2cccs2)nn1C1CCN(C)CC1 | 64.9
38 | OCCN(Cc1nc(-c2ccc3c(c2)OCO3)no1)Cc1cccs1 | -49.59
39 | CCNc1ncc(CN2C[C@H](C3CC3)[C@@H](N)C2)cn1 | -35.18
40 | CNC(=O)CN1CCCC12CCN(C(=O)c1ccsc1)CC2 | 24.15
41 | COc1cc2c(nn1)CCN(Cc1noc(CC(C)C)n1)C2 | 65.76
42 | Cn1cc(C2CCCN2C(=O)COCCc2ccccc2)cn1 (configuration not stated) | 50.76
43 | C1CCC(c2nn3c(C4CCCO4)nnc3s2)C1 (configuration not stated) | 79.8
44 | Cc1noc(CNc2ccccc2N2CCCCC2)n1 | -11.41
45 | COC(=O)[C@H]1CN(C(C)=O)CCN1C(C)=O | 56.21
46 | O[C@H]1Cc2ccccc2[C@H]1Nc1ncccc1C(F)(F)F | -12.95

Row | SMILES | INHIBITION [%]
47 | CC(=O)N1[C@H](CN(C)C)C[C@@H]2CN(C(=O)Cc3cccs3)CC[C@@H]21 | 6.24
48 | O=C(O)CC1COCCN1CCCc1ccccc1 (configuration not stated) | 3.35
49 | CC(C)=CCCC(C)CN1CCC(n2cc(C(=O)NCCO)nn2)CC1 (configuration not stated) | 48.93
50 | CS(=O)(=O)c1ccccc1NC(=O)N[C@@H]1c2ccccc2C[C@@H]1O | -11.32
51 | COCc1ncc(CN2CCC3(CCNCC3)CC2)cn1 | -8.84
52 | Cc1n[nH]c(C2CN(C(=O)c3ccc4c(c3)COC4)CCO2)n1 (configuration not stated) | 67.28
53 | Cc1nnc(N2CCC(CN(C)C(C)C)CC2)c(C#N)c1C | 2.1
54 | Nc1cc(CCC2CN(Cc3ccc4c(c3)OCCO4)CCO2)ccn1 (configuration not stated) | 23.87
55 | CCCC1(CO)CCCN(C(=O)CCCn2nc(C)cc2C)C1 (configuration not stated) | 1.1
56 | Cn1nc(C2CCCN(Cc3cccc(F)c3)C2)c2nccnc21 (configuration not stated) | -13.37
57 | O=C(CCCOCc1ccccc1)N1CCCC1c1ccccn1 (configuration not stated) | 28.51
58 | CCc1ncc(C(=O)N2CCN(C(=O)COc3ccccc3)CC2)cn1 | -28.5
59 | CCc1ccc(CN2CCC3(CCCN(C(=O)N(C)C)C3)C2)o1 (configuration not stated) | 1.08
60 | Cc1nc(CNCc2c(C(C)C)nn(C)c2N2CCOCC2)cs1 | 7.64
61 | O=C(CCc1cc(F)ccc1F)NS(=O)(=O)c1ccc2c(c1)OCCO2 | 66.28
62 | CCC[C@@H]1CN(Cc2ccccc2-c2ccco2)C[C@H]1NC(C)=O | 28.19
63 | CCC(O)CN1CCN(C(=O)c2ccn(-c3cccc(F)c3)n2)CC1 (configuration not stated) | 52.3
64 | CCN1C(=O)CCCC12CCCN(C(=O)c1cc(C)oc1C)C2 (configuration not stated) | 19.09
65 | N#CCCN(c1ccc(F)cc1)S(=O)(=O)CC1CCCCO1 (configuration not stated) | -7.39
66 | CC(C)c1noc(CCC(=O)N2CCN(C)CC2c2ccccc2)n1 (configuration not stated) | 57.59
67 | Cc1cnc(N2CCC3(CC2)CN(c2ccsc2)C(=O)CO3)nc1 | -38.48
